Test results published in PubChem BioAssay (EPA / NIEHS).
Active and inactive are the calls of the source. Rule for the calls: active = hit-call score of the fitted dose curve at least 0.9, where 1 is the maximum; inactive = score below 0.9.

target: Aryl hydrocarbon receptor (Homo sapiens) (UniProt P35869); assay: ATG_Ahr_CIS: Attagene CIS-FACTORIAL HepG2 Assay for human Aryl Hydrocarbon Receptor (Ahr) (AID 2282930); details: HepG2 AhR cis-factorial reporter transcription; actives raise or lower the signal
Sequence (P35869 whole entry, looked up): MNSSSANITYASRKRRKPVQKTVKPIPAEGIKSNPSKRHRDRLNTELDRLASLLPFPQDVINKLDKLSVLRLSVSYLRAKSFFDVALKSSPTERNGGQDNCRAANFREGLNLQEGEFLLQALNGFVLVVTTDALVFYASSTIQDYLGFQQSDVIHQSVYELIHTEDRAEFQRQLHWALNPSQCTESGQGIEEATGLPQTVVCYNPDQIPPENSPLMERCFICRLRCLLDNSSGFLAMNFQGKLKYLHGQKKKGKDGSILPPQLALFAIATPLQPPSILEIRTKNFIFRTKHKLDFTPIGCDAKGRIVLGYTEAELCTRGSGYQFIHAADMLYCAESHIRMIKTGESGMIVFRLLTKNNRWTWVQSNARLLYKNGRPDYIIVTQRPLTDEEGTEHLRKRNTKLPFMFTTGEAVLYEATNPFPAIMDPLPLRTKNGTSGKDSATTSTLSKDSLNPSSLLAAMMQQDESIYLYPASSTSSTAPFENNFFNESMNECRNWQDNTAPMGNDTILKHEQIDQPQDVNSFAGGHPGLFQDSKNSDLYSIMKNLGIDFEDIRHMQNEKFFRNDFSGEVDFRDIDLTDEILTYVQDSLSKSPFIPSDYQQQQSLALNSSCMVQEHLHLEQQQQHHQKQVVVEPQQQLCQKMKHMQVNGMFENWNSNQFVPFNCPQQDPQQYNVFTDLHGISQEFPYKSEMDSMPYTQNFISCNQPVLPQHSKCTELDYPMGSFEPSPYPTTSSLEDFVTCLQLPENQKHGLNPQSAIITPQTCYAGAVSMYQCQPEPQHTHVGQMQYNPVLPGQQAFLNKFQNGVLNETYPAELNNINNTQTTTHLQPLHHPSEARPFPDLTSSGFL
Procedure: ATG_CIS is a cell-based, multiplexed-readout assay that uses HepG2, a human liver cell line, with measurements taken at 24 hours after chemical dosing in a 24-well plate.ATG_Ahr_CIS is one of 52 assay component(s) measured or calculated from the ATG_CIS assay. It is designed to make measurements of mRNA induction, a form of inducible reporter, as detected with fluorescence intensity signals by Reverse transcription polymerase chain reaction (RT-PCR) and Capillary electrophoresis technology.Data from the assay component ATG_Ahr_CIS was analyzed into 1 assay endpoint. This assay endpoint, ATG_Ahr_CIS, was analyzed with bidirectional fitting relative to DMSO as the negative control and baseline of activity. Using a type of inducible reporter, measures of mRNA for gain or loss-of-signal activity can be used to understand the reporter gene at the transcription factor-level as they relate to the gene AHR. Furthermore, this assay endpoint can be referred to as a primary readout, because this assay has produced multiple assay endpoints where this one serves a reporter gene function. To generalize the intended target to other relatable targets, this assay endpoint is annotated to the dna binding intended target family, where the subfamily is basic helix-loop-helix protein.
Human liver HepG2 cells are transiently transfected with multiple reporter transcription units (MRTUs) in 6-well plates using FuGene 6 reagent (Roche; 3 ml FuGene/1 mg DNA). The MRTU constructs are regulated by a cis-regulating element (promoter). […] A major difference between the CIS and TRANS system is that in CIS activities of endogenous TFs are measured, whereas the TRANS assay evaluates changes in activities of exogenous, chimeric NR-Gal4 proteins. […] At the end of 24 hour incubation, total RNA was isolated using TriZol reagent (Invitrogen). The isolated RNA is then reverse-transcribed using oligo(dT) primer and Mo-MLV reverse transcriptase (Invitrogen) with DNAse I (Ambion) treatment for 30 min. The one-tenth of the produced cDNA was amplified by PCR using Taq DNA polymerase (Invitrogen) and two reporter sequence-specific primers. The PCR products were fluorescently labeled by primer extension with 6-arboxyfluorescein (6-FAM) 5'-labeled reporter sequence-specific primer (2 min at 95 C, 20 s at 68 C and 10 min at 72 C) and these products were digested with 5U of HpaI (New England Biolabs) for 2h at 37 C. […] The raw capillary electrophoresis data was processed using Attagraph software (Attagene).

SMILES | outcome | AC50
Cc1ccccc1OP(=O)(Oc1ccccc1C)Oc1ccccc1C | inactive | –
O=[N+]([O-])c1ccccc1O | inactive | –
CN(CCCC(O)c1cccnc1)N=O (stereo not given) | inactive | –
CC(F)(F)CC(F)(F)F | inactive | –
Cc1ccccc1OP(=O)(Oc1ccccc1)Oc1ccccc1 | inactive | –
Cc1cc(Cl)ccc1O | inactive | –
CCN(CCO)CCO | inactive | –
CC(C)=CC1C(C(=O)OCc2cccc(Oc3ccccc3)c2)C1(C)C (stereo not given) | inactive | –
O=C(NC(=O)c1c(F)cccc1F)Nc1cc(Cl)c(OC(F)(F)C(F)C(F)(F)F)cc1Cl (stereo not given) | – | 27.7 µM (active)
O=C1C[C@@H]2OCC=C3CN4CC[C@]56c7ccccc7N1[C@H]5[C@H]2[C@H]3C[C@H]46 | inactive | –
Nc1nc(=S)[nH][nH]1 | inactive | –
Cc1c([N+](=O)[O-])c(C)c([N+](=O)[O-])c(C(C)(C)C)c1[N+](=O)[O-] | inactive | –
CC(C=O)Cc1ccc2c(c1)OCO2 (stereo not given) | inactive | –
Cc1ccc2nc3sc(=O)sc3nc2c1 | inactive | –
CNC(=O)CSP(=O)(OC)OC | inactive | –
OCCCCO | inactive | –
OC(c1ccc(Cl)cc1)(c1ccc(Cl)cc1)c1cccnc1 | inactive | –
O=NN1CCCCCCC1 | inactive | –
[F][Sn]([c]1ccccc1)([c]1ccccc1)[c]1ccccc1 | – | 0.329 µM (active)
Brc1ccc(Br)cc1 | inactive | –

SMILES | outcome | AC50
CC(C)(C)c1ccccc1O | inactive | –
ClCCCCl | inactive | –
CC1(C)[C@H](/C=C2\CCSC2=O)[C@@H]1C(=O)OCc1coc(Cc2ccccc2)c1 | inactive | –
O=S(=O)(Oc1ccc(Cl)cc1)c1ccc(Cl)cc1 | inactive | –
O=C(O)c1cc(I)cc(I)c1I | – | 40.8 µM (active)
c1csc(-c2ccc(-c3cccs3)s2)c1 | – | 0.739 µM (active)
CCCSP(=S)(OCC)Oc1ccc(Cl)cc1Cl (stereo not given) | inactive | –
Cc1cc(Cl)ccc1OC(C)C(=O)O (stereo not given) | – | 28.5 µM (active)
C=CC(=O)NC(C)(C)CC(C)=O | inactive | –
CCCSP(=S)(OCC)Oc1ccc(SC)cc1 (stereo not given) | inactive | –
CCC[CH2][Sn]([CH2]CCC)([CH2]CCC)[CH2]CCC | inactive | –
NC(=O)c1ccc(N)nc1 | inactive | –
C#C[C@]1(O)CC[C@H]2[C@@H]3CCC4=CC(=O)CC[C@]4(C)[C@H]3CC[C@@]21C | inactive | –
CCCCCCCCCCCCN(C)C | inactive | –
CCN(CC)C(=O)C(Cl)=C(C)OP(=O)(OC)OC | inactive | –
CNC(=O)N(C)c1nc2ccccc2s1 | – | 1.08 µM (active)
N#Cc1ccccc1N | – | 33.2 µM (active)
CC(C)CP(=S)(S)CC(C)C | inactive | –
O=[N+]([O-])c1cc([As](=O)(O)O)ccc1O | inactive | –
O=c1nc(O)n(Cl)c(=O)n1Cl | inactive | –
